Laboratory results taken from PubChem BioAssay (Tox21).
Values without a mark were called inactive. Calls of active or inactive are those of the source. Calls follow the shape of the dose curve; as a rule, active = well fitted curve in the direction sought with a large enough effect in the repeat runs; inconclusive = weak or mixed curves; inactive = flat fitted curve, though single readings scatter.
% is scaled to controls: 0 for no effect and ±100 for the full control effect.

Test: qHTS assay to test for compound auto fluorescence at 590 nm (red) in HepG2 cells (AID 720674)
Details: HepG2 autofluorescence, red 540/590 nm, 1 h; series mostly up to 91.3 µM; fluorescence, relative to Rose Bengal: at the top concentration
Excerpt: U.S. Tox21 Program National Center for Advancing Translational Sciences [NCATS] NIH Chemical Genomics Center [NCGC] U.S. Environmental Protection Agency [EPA] National Institutes of Environmental Health Sciences [NIEHS] National Toxicology Program [NTP] U.S. Food and Drug Administration [FDA] Tox21 Assay Overview: Compound auto fluorescence often interferes with screening of the compound library against various biological targets and signaling pathways. Some of these compounds may have fluorophoric properties. Such properties may interfere with the assay outputs resulting in false positives and/or negatives. To decrease such complications and ensure the compound activities are relevant in terms of biological response, the Tox21 10K compound library was screened for auto fluorescence. From the fluorophores used as reporter signals in our screening assays, the auto fluorescence equivalencies of compounds against three fluorophores have been evaluated: Triamterene, Fluorescein and Rose Bengal sodium for blue, green and red fluorescence, respectively. The fluorescence intensities were measured using Excitation/Emission wavelengths at 405/460nm, 485/535nm and 540/590nm for blue, green and red labels, respectively. This assay includes the red fluorescence data.
Tox21 Assay Protocol Summary: 2,000 HepG2 cells in 5 uL of culture medium (MEM containing 10% FBS) per well were dispensed into black wall/clear bottom 1536-well plates using a Multidrop Combi Dispenser (ThermoFisher Scientific, Waltham, MA). The assay plates were incubated overnight at 37 C to allow cell attachment to the well bottom, followed by the transfer of 23 nL compound or DMSO vehicle by a pintool work station (Kalypsys , San Diego, CA). After the assay plates were incubated for 1 hr at 37 C and 5% CO2, fluorescence intensities in the assay plates were measured by an Envision (PerkinElmer, Shelton, CT) plate reader using three labels for measuring blue, green and red fluorescence at […] 460, 535 and 590 nm respectively.
In the case of c1ccc2ccccc2c1, the outcome is reported as “inactive”.
With CC1Cc2ccccc2N1NC(=O)c1ccc(Cl)c(S(N)(=O)=O)c1 (stereo not given) the outcome was “inactive”.
In the case of CCCCC(CC)COC(C)=O (stereo not given), the outcome is reported as “inactive”.
For CC1COc2ccccc2N1C(=O)C(Cl)Cl (stereo not given), the outcome was “inactive”.
For CC(=O)Nc1ccc(C(=O)O)cc1, the outcome was “inactive”.
For Cc1cc(Cc2ccc(N)c(C)c2)ccc1N, the outcome was “inactive”.
In the case of Cn1c([N+](=O)[O-])cnc1COC(N)=O, the outcome is reported as “inactive”.
In the case of COCC(C)O (stereo not given), the outcome is reported as “inactive”.
In the case of Oc1ccc2ccccc2c1N=Nc1ccccc1, the outcome is reported as “inactive”.
In the case of CCCCC/C=C\C/C=C\CCCCCCCC(=O)OC, the outcome is reported as “inactive”.
For CC(C)(CO)COC(=O)C(C)(C)CO, the outcome was “inactive”.
In the case of CCCCCCCCCC(=O)O, the outcome is reported as “inactive”.
With CC1(C)CC(N=C=O)CC(C)(CN=C=O)C1 (stereo not given) the outcome was “inactive”.
For CC(C)NCC(O)COc1cccc2ccccc12 (stereo not given), the outcome was “inactive”.
In the case of CN(C)c1ccc(C(=N)c2ccc(N(C)C)cc2)cc1, the outcome is reported as “inactive”.
For O=S(=O)(O)CCS, the outcome was “inactive”.
For CC(C)(N=C=O)c1cccc(C(C)(C)N=C=O)c1, the outcome was “inactive”.
For Nc1nc2ncc(CNc3ccc(C(=O)N[C@@H](CCC(=O)O)C(=O)O)cc3)nc2c(=O)[nH]1, the outcome was “inactive”.
For O=C1O[C@H](CO)[C@@H](O)[C@H](O)[C@H]1O, the outcome was “inactive”.
For CCc1ccc(O)cc1, the outcome was “inactive”.
With CCCCNC(N)=O the outcome was “inactive”.
With S=c1nc[nH]c2nc[nH]c12 the outcome was “inactive”.
With O=S(=O)(O)c1cc(S(=O)(=O)O)c2c(N=Nc3ccccc3)c(O)ccc2c1 the outcome was “inactive”.
With COC(=O)c1ccc(C(=O)OC)cc1 the outcome was “inactive”.
For CC(=O)[C@@]1(O)CC[C@H]2[C@@H]3CCC4=CC(=O)CC[C@]4(C)[C@H]3CC[C@@]21C, the outcome was “inactive”.
With CCCCCCOC(C)=O the outcome was “inactive”.
In the case of NS(=O)(=O)c1cc2c(cc1Cl)NC=NS2(=O)=O, the outcome is reported as “inactive”.
For O=C(O)c1cc(-c2ccccc2)nc2ccccc12, the outcome was “inactive”.
In the case of CS(=O)(=O)Nc1ccc([N+](=O)[O-])cc1Oc1ccccc1, the outcome is reported as “inactive”.
In the case of CC(C)n1c(/C=C/[C@@H](O)C[C@@H](O)CC(=O)O)c(-c2ccc(F)cc2)c2ccccc21, the outcome is reported as “inactive”.
With Cc1cc(O)c2c(c1)C(=O)c1cc(O)cc(O)c1C2=O the outcome was “inactive”.
With CC(C)(C)C1CCC(O)CC1 (stereo not given) the outcome was “inactive”.
In the case of O=[N+]([O-])c1cc(N(CCO)CCO)ccc1NCCO, the outcome is reported as “inactive”.
For C=CC(=O)OCCCCCCCC(C)C, the outcome was “inactive”.
With O=c1c(-c2ccc(O)cc2)coc2cc(O)ccc12 the “fluorescence, relative to Rose Bengal” value was -0.0748%.
In the case of NCCNCCNCCNCCN, the outcome is reported as “inactive”.
With OC1CCCC1 the outcome was “inactive”.
For O=C1N=C(O)CN1/N=C/c1ccc(-c2ccc([N+](=O)[O-])cc2)o1, the outcome was “inactive”.
In the case of Cc1ccc(N)c(S(=O)(=O)O)c1, the outcome is reported as “inactive”.
For C/C=C(C)/C=C/C=C(C)C, the outcome was “inactive”.
